Consider 4 compounds from PubChem BioAssay (EPA / NIEHS).

Results filed as inconclusive are left out. The source made the active and inactive calls. How the source made its calls, unless noted: active means hit-call score of the fitted dose curve at least 0.9, where 1 is the maximum; inactive means score below 0.9.

For test [1], the target named is Estrogen-related receptor gamma (Homo sapiens) (UniProt P62508). As to the kind of experiment: ATG_ERRg_TRANS: Attagene TRANS-FACTORIAL HepG2 Assay for human Estrogen-Related Receptor gamma (ERRg) (AID 2282977; active means hit-call score of the fitted dose curve at least 0.9, where 1 is the maximum;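 further: hits increase reporter signal over DMSO so potencies reflect activators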). To be noted: HepG2 Attagene TRANS reporter, ERRg transactivation. In short, it runs like this:
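Transient HepG2 transfectants, 24 h compound exposure, GAL4-UAS reporter mRNA by RT-PCR/6-FAM labelling/capillary electrophoresis; positive direction vs DMSO.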

In test [2] the target is Glucocorticoid receptor (Homo sapiens) (UniProt P04150). As to the kind of experiment: ATG_GR_TRANS: Attagene TRANS-FACTORIAL HepG2 Assay for human Glucocorticoid Receptor (GR) (AID 2282978; active means hit-call score of the fitted dose curve at least 0.9, where 1 is the maximum;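 further: activators score as hits since higher reporter transcript over DMSO is fitted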). To be noted: HepG2 Attagene TRANS GR reporter, mRNA transcription. An outline of the steps:
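HepG2 transient transfection, multiple reporter units, GAL4-UAS under NR-GAL4 chimera control. 24 h treatment. Reporter mRNA by RT-PCR/CE fluorescence, DMSO as negative control.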

Test [3] deals with Bile acid receptor (Homo sapiens) (UniProt Q96RI1). In words: ATG_FXR_TRANS: Attagene TRANS-FACTORIAL HepG2 Assay for Farnesoid X Receptor (FXR) (AID 2282979; active means hit-call score of the fitted dose curve at least 0.9, where 1 is the maximum;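 further: hits raise reporter mRNA above DMSO so AC50 marks FXR activation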). To be noted: HepG2 Attagene TRANS FXR-GAL4 reporter transcription. In short, it runs like this:
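HepG2 cells were transiently transfected with GAL4-UAS reporters driven by chimeric NR-Gal4 proteins and dosed for 24 h. Reporter mRNA was quantified by RT-PCR, fluorescent labelling, HpaI digestion and capillary electrophoresis, with gain of signal scored versus DMSO.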

The target in test [4] is Oxysterols receptor LXR-alpha (Homo sapiens) (UniProt Q13133). In words: ATG_LXRa_TRANS: Attagene TRANS-FACTORIAL HepG2 Assay for human Liver X Receptor alpha (LXRa) (AID 2282980; active means hit-call score of the fitted dose curve at least 0.9, where 1 is the maximum). To be noted: HepG2 Attagene TRANS reporter, LXRa transactivation. In short, it runs like this: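 HepG2 cells transiently transfected with GAL4-UAS reporter units for chimeric NR-Gal4 proteins, exposed to chemicals for 24 h. Reporter mRNA quantified by RT-PCR and capillary electrophoresis; gain of signal fitted relative to DMSO.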

The target of test [5] is Hepatocyte nuclear factor 4-alpha (Homo sapiens) (UniProt P41235). As to the kind of experiment: ATG_HNF4a_TRANS: Attagene TRANS-FACTORIAL HepG2 Assay for human Hepatocyte Nuclear Factor 4 alpha (HNF4a) (AID 2282982; active means hit-call score of the fitted dose curve at least 0.9, where 1 is the maximum). To be noted: HepG2 HNF4a transactivation reporter, mRNA readout. In short, it runs like this:
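HepG2 cells transiently transfected with multiplexed GAL4-UAS reporter units responsive to chimeric NR-GAL4 proteins; compound exposure 24 h. Reporter mRNA quantified by RT-PCR, 6-FAM labelling, HpaI digestion and capillary electrophoresis; gain of signal versus DMSO baseline.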

Test [6] in a line: ATG_M_06_TRANS: Attagene TRANS-FACTORIAL HepG2 Assay for M06 Transcription Factor (Internal Marker) (AID 2282983; active means hit-call score of the fitted dose curve at least 0.9, where 1 is the maximum;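 further: reporter transcript level by RT-PCR then capillary electrophoresis fluorescence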). To be noted: HepG2 Attagene TRANS M06 internal marker reporter. In short, it runs like this: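 HepG2 cells transiently transfected with GAL4-UAS multiple reporter units, dosed 24 h. Reporter RNA reverse-transcribed, PCR-amplified, 6-FAM-labeled, HpaI-digested and quantified by capillary electrophoresis; this internal-marker signal fitted upward relative to DMSO.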

Test [7] can be described thus: ATG_M_32_TRANS: Attagene TRANS-FACTORIAL HepG2 Assay for M32 Transcription Factor (Internal Marker) (AID 2282984; active means hit-call score of the fitted dose curve at least 0.9, where 1 is the maximum;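 further: transcript level of a background control reporter unit measured by RT-PCR and capillary electrophoresis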). The settings on record: HepG2 Attagene TRANS M32 internal marker reporter. In short, it runs like this: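 HepG2 cells transiently transfected with multiple GAL4-UAS reporter transcription units, dosed for 24 hours; reporter mRNA quantified by RT-PCR, 6-FAM primer extension, HpaI digestion and capillary electrophoresis. Gain-of-signal fitted versus DMSO baseline; internal background-control marker.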

The target of test [8] is Transcriptional activator Myb (Homo sapiens) (UniProt P10242). In words: ATG_Myb_CIS: Attagene CIS-FACTORIAL HepG2 Assay for human Myeloblastosis (Myb) Proto-Oncogene Transcription Factor (AID 2282986). To be noted: HepG2 Attagene CIS-FACTORIAL Myb reporter transcription; actives raise or lower the signal. An outline of the steps: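 Multiplexed cis-reporter system in HepG2: transient transfection, 24 h treatment, mRNA readout by RT-PCR and capillary electrophoresis. Both increases and decreases are scored versus DMSO negative control.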

Test [9] concerns the target Nuclear respiratory factor 1 (Homo sapiens) (UniProt Q16656). In words: ATG_NRF1_CIS: Attagene CIS-FACTORIAL HepG2 Assay for human Nuclear Respiratory Factor 1 (NRF1) Orphan Gene (AID 2282987). The settings on record: HepG2 NRF1 cis-element reporter, Attagene multiplex; actives raise or lower the signal. In short, it runs like this:
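Endogenous factor activity was captured via cis-element-driven reporter transcripts in HepG2 cells. Following 24 h chemical treatment, transcripts were quantified by RT-PCR and capillary electrophoresis.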

A short description of test [10]: ATG_NFI_CIS: Attagene CIS-FACTORIAL HepG2 Assay for human Nuclear Factor I (NFI) (AID 2282989). To be noted: HepG2 cis-regulatory reporter, NFI response element transcription; actives raise or lower the signal. An outline of the steps: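 After transient transfection of HepG2 with cis-promoter reporter constructs and 24 h dosing, RNA is reverse-transcribed, amplified, 6-FAM end-labelled and HpaI-digested before capillary analysis. Bidirectional curve fitting against DMSO.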

Test [11] deals with Myc proto-oncogene protein (Homo sapiens) (UniProt P01106). In words: ATG_Myc_CIS: Attagene CIS-FACTORIAL HepG2 Assay for human Myelocytomatosis (Myc) Proto-Oncogene Transcription Factor (AID 2282990). To be noted: HepG2, Attagene cis-reporter transcription factor activity; actives raise or lower the signal. In short, it runs like this: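 HepG2 cells transiently transfected with multiple cis-promoter-driven reporter transcription units, so endogenous TF activity is read. After 24 h compound exposure, reporter mRNA was quantified by RT-PCR, 6-FAM labelling, HpaI digestion and capillary electrophoresis; bidirectional fit versus DMSO.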

A short description of test [12]: ATG_NF_kB_CIS: Attagene CIS-FACTORIAL HepG2 Assay for human Nuclear Factor Kappa B (NF-kB) (AID 2282991). The settings on record: HepG2 Attagene cis-factorial NF-kB reporter mRNA; actives raise or lower the signal. An outline of the steps:
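After 24 h compound incubation, transfected HepG2 cells yield total RNA; reporter cDNA is PCR-amplified, end-labelled with 6-FAM, HpaI-digested and analysed on a genetic analyser. Endogenous factor activity, DMSO-referenced bidirectional fit.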

Test [13] in a line: ATG_NRF2_ARE_CIS: Attagene CIS-FACTORIAL HepG2 Assay for human Nuclear Factor Erythroid 2 Related Factor 2 (NFR2) response to Antioxidant Response Elements (ARE) (AID 2282992). The settings on record: HepG2 Attagene ARE/NRF2 reporter, transcription factor activity; actives raise or lower the signal. An outline of the steps: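 Cis-factorial assay: transfected HepG2 reporter library, 24 h dosing, mRNA readout via RT-PCR/CE; DMSO-referenced bidirectional analysis.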

The nature of test [14]: ATG_Oct_MLP_CIS: Attagene CIS-FACTORIAL HepG2 Assay for human Octamer-Binding Transcription Factor (Oct) (AID 2282993). The settings on record: HepG2 Attagene cis-factorial Oct reporter, mRNA; actives raise or lower the signal. In short, it runs like this: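 Cells of the HepG2 line express promoter-controlled reporter sequences whose mRNA levels, after 24 h treatment, are measured by RT-PCR and capillary electrophoresis. Increases and decreases are scored relative to DMSO.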

Test [15] addresses Cellular tumor antigen p53 (Homo sapiens) (UniProt P04637). In words: ATG_p53_CIS: Attagene CIS-FACTORIAL HepG2 Assay for human p53 Transcription Factor (AID 2282994). The settings on record: HepG2 p53 cis-element reporter, Attagene mRNA; actives raise or lower the signal. In short, it runs like this:
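Using HepG2 hepatoma cells carrying cis-acting multiplexed reporters, mRNA induction is detected after a 24 h exposure. Gain- and loss-of-signal responses are fitted relative to DMSO-treated cells.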

Test [16] concerns the target Nuclear receptor subfamily 4 group A member 2 (Homo sapiens) (UniProt P43354). In words: ATG_NURR1_TRANS: Attagene TRANS-FACTORIAL HepG2 Assay for human Nuclear Receptor Related Protein 1 (NURR1) (AID 2282985; active means hit-call score of the fitted dose curve at least 0.9, where 1 is the maximum). To be noted: HepG2 Attagene TRANS reporter, mRNA readout. An outline of the steps:
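HepG2 cells transiently transfected with GAL4-UAS reporter units and chimeric NR-Gal4 constructs; chemical exposure 24 h. Reporter mRNA quantified by RT-PCR, fluorescent labelling and capillary electrophoresis; gain of signal fitted relative to DMSO baseline.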

The target of test [17] is Oxysterols receptor LXR-beta (Homo sapiens) (UniProt P55055). As to the kind of experiment: ATG_LXRb_TRANS: Attagene TRANS-FACTORIAL HepG2 Assay for human Liver X Receptor beta (LXRb) (AID 2282981; active means hit-call score of the fitted dose curve at least 0.9, where 1 is the maximum). The settings on record: HepG2 Attagene TRANS GAL4-LXRb reporter, mRNA. In short, it runs like this: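 HepG2 cells transiently transfected with multiple reporter transcription units carrying chimeric NR-Gal4 proteins acting on GAL4-UAS reporters; compound exposure 24 h. Reporter mRNA quantified by RT-PCR, 6-FAM labelling, HpaI digestion and capillary electrophoresis; gain of signal versus DMSO.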

Test [18] can be described thus: BSK_3C_TissueFactor: BioMAP Diversity Plus: 3C Assay for Tissue Factor Biomarker Activity (AID 2282997). To be noted: BioMAP 3C HUVEC, tissue factor biomarker readout; actives raise or lower the signal. An outline of the steps: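 HUVEC were treated 24 h, then surface tissue factor measured by ELISA and fitted bidirectionally against DMSO. Parallel SRB total-protein staining assessed overt cytotoxicity at the same time point.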

A short description of test [19]: BSK_3C_uPAR: BioMAP Diversity Plus: 3C Assay for Urokinase-type plasminogen activator receptor (uPAR) Biomarker Activity (AID 2282998). To be noted: BioMAP 3C HUVEC, uPAR biomarker ELISA; actives raise or lower the signal. An outline of the steps: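 Endothelial primary cells of human umbilical vein origin received test chemical; 24 h later uPAR was assayed by ELISA. Fitting was bidirectional, DMSO as negative control.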

A short description of test [20]: BSK_3C_VCAM1: BioMAP Diversity Plus: 3C Assay for Vascular cell adhesion molecule 1 (VCAM1) Biomarker Activity (AID 2282999). To be noted: BioMAP 3C HUVEC, VCAM1 ELISA, cytokine-stimulated; actives raise or lower the signal. In short, it runs like this: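 Human umbilical vein endothelial cells were dosed with compound for 24 h, after which cell-surface VCAM-1 was quantified by ELISA. Bidirectional curve fitting used DMSO as negative control and activity baseline.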
(ELISA stands for enzyme-linked immunosorbent assay.)

Chain of Glucocorticoid receptor (Homo sapiens) (P04150 whole entry, looked up, the tested form may be a part): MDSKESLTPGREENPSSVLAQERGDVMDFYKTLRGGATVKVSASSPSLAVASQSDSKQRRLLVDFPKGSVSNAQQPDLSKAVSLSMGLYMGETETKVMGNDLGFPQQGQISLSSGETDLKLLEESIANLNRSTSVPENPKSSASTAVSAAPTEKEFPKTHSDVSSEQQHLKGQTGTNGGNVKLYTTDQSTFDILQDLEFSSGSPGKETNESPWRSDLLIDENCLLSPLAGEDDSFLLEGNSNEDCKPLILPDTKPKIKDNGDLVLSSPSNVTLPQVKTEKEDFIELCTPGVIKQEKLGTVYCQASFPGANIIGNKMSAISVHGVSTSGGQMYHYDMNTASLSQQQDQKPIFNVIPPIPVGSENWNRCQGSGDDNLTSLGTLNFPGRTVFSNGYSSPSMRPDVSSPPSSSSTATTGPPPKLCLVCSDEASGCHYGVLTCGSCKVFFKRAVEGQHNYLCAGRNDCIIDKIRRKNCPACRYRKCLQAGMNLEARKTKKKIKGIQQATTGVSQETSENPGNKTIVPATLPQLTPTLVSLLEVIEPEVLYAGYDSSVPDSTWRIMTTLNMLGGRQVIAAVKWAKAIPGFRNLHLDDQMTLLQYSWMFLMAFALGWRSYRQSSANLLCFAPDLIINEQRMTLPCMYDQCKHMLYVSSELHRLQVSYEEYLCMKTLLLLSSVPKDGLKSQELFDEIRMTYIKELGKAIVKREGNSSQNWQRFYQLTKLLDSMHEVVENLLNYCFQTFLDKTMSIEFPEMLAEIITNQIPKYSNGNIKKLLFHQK
Chain of Oxysterols receptor LXR-alpha (Homo sapiens) (Q13133 whole entry, looked up, the tested form may be a part): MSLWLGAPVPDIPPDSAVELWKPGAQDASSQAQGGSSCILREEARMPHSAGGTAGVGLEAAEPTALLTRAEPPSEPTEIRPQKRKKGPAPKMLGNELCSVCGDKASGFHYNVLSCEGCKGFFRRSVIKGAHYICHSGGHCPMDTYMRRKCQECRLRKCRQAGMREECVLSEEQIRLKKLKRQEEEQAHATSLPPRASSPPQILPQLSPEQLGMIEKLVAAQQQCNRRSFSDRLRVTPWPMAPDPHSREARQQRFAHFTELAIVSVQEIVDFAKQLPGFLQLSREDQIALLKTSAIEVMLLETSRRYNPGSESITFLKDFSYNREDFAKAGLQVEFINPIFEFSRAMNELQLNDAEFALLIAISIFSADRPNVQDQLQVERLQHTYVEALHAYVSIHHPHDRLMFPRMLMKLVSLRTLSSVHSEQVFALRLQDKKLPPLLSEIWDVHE
Chain of Transcriptional activator Myb (Homo sapiens) (P10242 whole entry, looked up): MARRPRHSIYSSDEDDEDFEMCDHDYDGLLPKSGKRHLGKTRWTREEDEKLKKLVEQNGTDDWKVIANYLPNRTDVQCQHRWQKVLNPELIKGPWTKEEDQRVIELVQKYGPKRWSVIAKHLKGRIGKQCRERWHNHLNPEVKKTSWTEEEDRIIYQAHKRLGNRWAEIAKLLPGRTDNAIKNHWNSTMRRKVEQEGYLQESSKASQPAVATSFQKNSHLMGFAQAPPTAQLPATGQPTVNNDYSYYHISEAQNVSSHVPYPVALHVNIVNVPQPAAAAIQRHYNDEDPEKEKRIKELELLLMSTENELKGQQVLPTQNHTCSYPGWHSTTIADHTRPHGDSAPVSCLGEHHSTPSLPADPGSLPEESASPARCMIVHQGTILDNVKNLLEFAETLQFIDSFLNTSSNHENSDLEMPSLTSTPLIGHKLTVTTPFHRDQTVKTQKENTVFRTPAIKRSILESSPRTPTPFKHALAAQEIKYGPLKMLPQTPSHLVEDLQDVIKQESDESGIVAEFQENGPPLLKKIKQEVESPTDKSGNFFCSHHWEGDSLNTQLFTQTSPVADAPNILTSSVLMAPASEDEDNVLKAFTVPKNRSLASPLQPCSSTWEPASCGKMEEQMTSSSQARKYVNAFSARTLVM
Chain of Estrogen-related receptor gamma (Homo sapiens) (P62508 whole entry, looked up, the tested form may be a part): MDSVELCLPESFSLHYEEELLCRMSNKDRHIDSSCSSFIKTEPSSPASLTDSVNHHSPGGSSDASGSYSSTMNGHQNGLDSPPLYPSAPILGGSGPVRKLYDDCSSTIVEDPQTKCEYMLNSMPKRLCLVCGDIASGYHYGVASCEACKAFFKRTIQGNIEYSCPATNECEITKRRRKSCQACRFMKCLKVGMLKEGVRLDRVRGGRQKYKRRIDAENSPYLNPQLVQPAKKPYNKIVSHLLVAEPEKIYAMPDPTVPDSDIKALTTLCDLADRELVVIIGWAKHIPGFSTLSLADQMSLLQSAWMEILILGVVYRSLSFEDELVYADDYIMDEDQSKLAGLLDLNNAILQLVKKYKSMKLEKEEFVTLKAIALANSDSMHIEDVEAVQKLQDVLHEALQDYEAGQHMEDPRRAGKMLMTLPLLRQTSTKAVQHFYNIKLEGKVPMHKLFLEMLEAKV
Chain of Nuclear respiratory factor 1 (Homo sapiens) (Q16656 whole entry, looked up): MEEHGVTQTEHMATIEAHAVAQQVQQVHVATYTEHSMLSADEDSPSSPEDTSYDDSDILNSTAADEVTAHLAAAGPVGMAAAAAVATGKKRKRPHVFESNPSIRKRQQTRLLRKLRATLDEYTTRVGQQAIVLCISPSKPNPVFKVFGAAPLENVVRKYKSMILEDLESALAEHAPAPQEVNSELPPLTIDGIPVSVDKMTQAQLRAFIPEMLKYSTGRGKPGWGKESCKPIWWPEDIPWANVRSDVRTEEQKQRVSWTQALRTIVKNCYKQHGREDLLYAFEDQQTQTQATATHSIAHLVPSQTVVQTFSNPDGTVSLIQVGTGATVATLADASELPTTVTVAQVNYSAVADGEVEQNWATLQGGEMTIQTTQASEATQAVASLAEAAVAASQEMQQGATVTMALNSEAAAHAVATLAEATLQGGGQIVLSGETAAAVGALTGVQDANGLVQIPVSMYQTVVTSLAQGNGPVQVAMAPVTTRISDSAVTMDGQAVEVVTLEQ
Chain of Myc proto-oncogene protein (Homo sapiens) (P01106 whole entry, looked up): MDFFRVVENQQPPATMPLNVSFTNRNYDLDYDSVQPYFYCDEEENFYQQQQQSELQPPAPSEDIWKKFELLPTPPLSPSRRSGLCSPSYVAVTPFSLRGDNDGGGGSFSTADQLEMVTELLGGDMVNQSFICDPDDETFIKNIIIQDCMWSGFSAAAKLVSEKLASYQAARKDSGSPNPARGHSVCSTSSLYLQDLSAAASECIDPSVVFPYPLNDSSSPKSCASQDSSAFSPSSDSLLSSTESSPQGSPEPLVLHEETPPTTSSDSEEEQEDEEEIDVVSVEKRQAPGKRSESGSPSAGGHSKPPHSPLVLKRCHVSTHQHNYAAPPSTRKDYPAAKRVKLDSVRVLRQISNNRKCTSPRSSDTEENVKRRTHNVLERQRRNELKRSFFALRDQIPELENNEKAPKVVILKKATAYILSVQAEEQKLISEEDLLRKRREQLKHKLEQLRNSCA
Chain of Bile acid receptor (Homo sapiens) (Q96RI1 whole entry, looked up, the tested form may be a part): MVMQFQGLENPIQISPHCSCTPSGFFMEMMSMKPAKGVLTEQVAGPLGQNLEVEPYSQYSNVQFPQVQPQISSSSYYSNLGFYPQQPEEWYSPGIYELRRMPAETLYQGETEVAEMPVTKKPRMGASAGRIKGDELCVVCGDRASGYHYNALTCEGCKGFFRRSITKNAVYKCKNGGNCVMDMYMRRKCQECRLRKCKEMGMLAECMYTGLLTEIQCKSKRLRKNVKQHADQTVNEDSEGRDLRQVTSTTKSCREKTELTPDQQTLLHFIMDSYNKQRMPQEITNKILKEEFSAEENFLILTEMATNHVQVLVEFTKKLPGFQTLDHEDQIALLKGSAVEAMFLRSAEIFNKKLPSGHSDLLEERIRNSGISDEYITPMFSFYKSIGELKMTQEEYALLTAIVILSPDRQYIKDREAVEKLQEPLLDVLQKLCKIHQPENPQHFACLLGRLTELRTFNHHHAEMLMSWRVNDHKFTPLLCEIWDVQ
Chain of Nuclear receptor subfamily 4 group A member 2 (Homo sapiens) (P43354 whole entry, looked up, the tested form may be a part): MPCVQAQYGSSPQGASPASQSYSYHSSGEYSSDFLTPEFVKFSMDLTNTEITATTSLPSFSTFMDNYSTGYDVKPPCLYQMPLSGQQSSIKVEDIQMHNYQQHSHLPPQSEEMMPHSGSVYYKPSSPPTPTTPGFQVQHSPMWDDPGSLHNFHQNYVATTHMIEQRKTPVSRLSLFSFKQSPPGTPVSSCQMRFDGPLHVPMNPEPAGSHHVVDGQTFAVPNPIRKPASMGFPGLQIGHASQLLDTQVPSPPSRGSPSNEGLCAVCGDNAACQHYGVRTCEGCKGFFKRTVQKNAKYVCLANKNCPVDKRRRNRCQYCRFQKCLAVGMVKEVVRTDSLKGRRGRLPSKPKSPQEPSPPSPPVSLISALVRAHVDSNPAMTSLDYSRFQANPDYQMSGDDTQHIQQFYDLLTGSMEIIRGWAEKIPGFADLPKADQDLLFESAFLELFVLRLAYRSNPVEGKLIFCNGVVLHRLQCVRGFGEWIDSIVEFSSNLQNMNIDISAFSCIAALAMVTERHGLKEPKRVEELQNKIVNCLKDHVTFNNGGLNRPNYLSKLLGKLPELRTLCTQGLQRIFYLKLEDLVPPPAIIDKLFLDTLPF
Chain of Cellular tumor antigen p53 (Homo sapiens) (P04637 whole entry, looked up): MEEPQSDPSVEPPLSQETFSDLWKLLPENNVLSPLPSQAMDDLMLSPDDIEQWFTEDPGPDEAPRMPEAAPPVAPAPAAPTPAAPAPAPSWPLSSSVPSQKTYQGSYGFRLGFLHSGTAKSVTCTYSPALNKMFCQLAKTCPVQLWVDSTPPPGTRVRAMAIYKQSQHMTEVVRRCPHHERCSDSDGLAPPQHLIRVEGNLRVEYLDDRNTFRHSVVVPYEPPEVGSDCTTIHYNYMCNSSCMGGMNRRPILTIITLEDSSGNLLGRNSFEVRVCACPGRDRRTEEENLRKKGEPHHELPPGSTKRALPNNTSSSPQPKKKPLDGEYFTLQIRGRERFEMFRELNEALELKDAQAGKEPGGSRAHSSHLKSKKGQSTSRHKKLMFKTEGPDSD

Take `Nc1c(Br)cc([N+](=O)[O-])cc1Br`: the call in test [1], in [2], in test [3], in test [4], in test [5] and in [6] was inactive. Further, the call in test [7], in test [8], in test [9], in [10], in [11] and in test [12] was inactive. Also, the outcome in [14] and in test [15] was inactive. Besides, in test [13], the half-maximal activity concentration (AC50) (commonly the concentration at which the activity in the assay is half-maximal) is 27.4 µM (active).
Regarding `CC(C)CC=C(C=O)c1ccccc1`, the compound was classed as inactive in [1], in test [2], in [3], in test [7], in test [16] and in test [8]. Also, the call in test [9], in test [10], in [11], in test [12] and in test [14] was inactive. Further, the AC50 in [13] is 71.8 µM (active).
Turning to `FC(F)(F)C(F)(F)C(F)(F)CC1CO1` (configuration not stated), the compound was classed as inactive in [1], in [2], in [3], in test [4], in test [17] and in [6]. In addition, the compound was classed as inactive in [7], in test [16], in [8], in test [9], in test [10] and in test [11]. Moreover, the outcome in test [12], in test [13], in test [18], in [19] and in [20] was inactive.
Consider `C=C(C)CCCC`, for which the compound was classed as inactive in test [1], in test [2], in [3], in [4], in [7] and in test [8]. The outcome in test [9], in test [10], in [11], in [12], in test [13] and in test [14] was inactive. The outcome in test [15] was inactive.
